Here are results for 27 compounds from PubChem BioAssay (NCI).

Holding throughout (experiment): NCI-60 one-dose screen, 48 h (100 = growth as untreated, 0 = no growth, -100 = all killed)
Holding throughout (conditions): 10 µM unless noted

Experiment [1] has as its system NCI-H23 lung.
In experiment [2] the test system is NCI-H226 lung.
Experiment [3] deals with NCI-H322M lung.
The test system of experiment [4] is HOP-62 NSCLC.
The test system of experiment [5] is NCI-H460 lung.
For experiment [6], the system named is HOP-92 NSCLC.
The test system of experiment [7] is NCI-H522 lung.
The subject of experiment [8] is A549/ATCC NSCLC.
For experiment [9], the system named is 786-0 renal.
Experiment [10] deals with COLO 205 colon.

Structures are written as SMILES. This is part of a sample that, as a whole, favours compounds with a hit. Of some 83,000 tested, about 20% had one in any assay.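 In brief: 96-well plates, 48 h treatment, single concentration, percent growth endpoint.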 A number with no mark means an inactive call. Calls of active or inactive are those of the source. The calls were made as follows: active = growth percent below 10; inactive = the rest.

Take `COc1ccc(-c2nc(/C=C3\SC(=NCc4ccccc4)NC3=O)c3ccccn23)cc1`: the growth is -73.4% (active) in [1]; 5.75% (active) in experiment [2]; 20.4% in experiment [3]; -50.7% (active) in [4]; -54.6% (active) in experiment [5]; -38.2% (active) in [6]. Further, the growth in experiment [7] is -36% (active); in experiment [8], -27.3% (active); in experiment [9], -96.3% (active); in [10] it was -69.1% (active).
`O=S(=O)(NCCNc1nccc(-c2c(-c3cccc(F)c3)nc3occn23)n1)c1ccc(Br)cc1`: the growth in experiment [1] was 87.9%; in [2], 75.5%; in experiment [3], 82.1%; in [4], 90.1%; in experiment [5], 68.5%; in experiment [6] it was 74.7%. Further, the growth in [7] was 81.8%; in experiment [8] it was 53.9%; in [9], 76.3%; in experiment [10], 85.4%.
With `COc1ccc(/C=C2\C(=O)N=C3N2NC(c2cc(Br)ccc2O)C=C(C)N3c2ccccc2)cc1` (stereo not given), the growth in experiment [1] is 94.7%; in experiment [2], 85.1%; in [3], 97.3%; in experiment [4] it was 108%; in experiment [5] it was 104%; in experiment [6] it was 93.6%. For the same compound, the growth is 95.1% in experiment [7], 96% in [8], 101% in experiment [9] and 115% in experiment [10].
As to `Clc1ccc(CNc2c3ccccc3nc3ccccc23)cc1`, the growth was 53% in experiment [1]; 75.5% in [2]; 54.1% in experiment [3]; 53% in experiment [4]; 16.4% in experiment [5]; 25.5% in experiment [6]. The growth in [7] was 66.5%; in experiment [8] it was 39.3%; in [9], 35.3%; in experiment [10], 8.58% (active).
In the case of `O=C1/C(=C/c2ccc(Cl)cc2)COc2ccc(O)c(O)c21`, the growth was 42.3% in [1]; 90.6% in [2]; 37.5% in experiment [3]; -22.7% (active) in experiment [4]; 31.1% in [5]; -5.33% (active) in [6]. Besides, the growth was -60.9% (active) in [7], 42.9% in experiment [8], -80.8% (active) in experiment [9] and 27.7% in experiment [10].
As for `O=C1/C(=C/c2ccccc2Br)COc2ccc(O)c(O)c21`, the growth in experiment [1] was 46.5%; in [2] it was 86.3%; in [3], 33.3%; in experiment [4], -5.9% (active); in experiment [5] it was 14.3%; in experiment [6], 36.9%. Also, the growth in experiment [7] is -45.2% (active); in experiment [8], 35.1%; in experiment [9] it was -41.6% (active); in [10], 82.2%.
For the compound `N#Cc1cnc(NCCc2ccncc2)nc1-n1cnc2ccccc21`, the growth in experiment [1] is 76%; in experiment [2] it was 68.7%; in experiment [3] it was 35%; in experiment [4], 77.3%; in experiment [5] it was 39.5%; in experiment [6], 95.7%. Besides, the growth in [7] was 55.8%; in experiment [8], 53.5%; in [9], 40.3%; in experiment [10], 72.1%.
Consider `Cn1ccc2c3c(ccc21)CC3=O`, for which the growth is 97% in [1]; 100% in experiment [2]; 116% in experiment [3]; 111% in [4]; 108% in experiment [5]; 114% in experiment [6]. Moreover, the growth is 98.4% in experiment [7], 105% in experiment [8], 107% in [9] and 119% in [10].
For `Fc1ccc(-c2nn(-c3ccccc3)cc2-c2nc3ccccc3o2)cc1`, the growth in experiment [1] is 65.8%; in experiment [2], 84.4%; in experiment [3] it was 107%; in experiment [4], 48.7%; in experiment [5], 37.5%; in [6], 91.2%. The growth in experiment [7] was 82.3%; in [8] it was 55.3%; in [9] it was 88.3%; in experiment [10], 140%.
With `O=C(CSc1nc2ccc([N+](=O)[O-])cc2[nH]1)Nc1ccc(F)cc1`, the growth in [1] was 40.4%; in [2] it was 48.9%; in experiment [3], 86.5%; in experiment [4], 105%; in [5], 56.8%; in experiment [6], -6.84% (active). Further, the growth is 30.1% in experiment [7], 58.2% in [8], 62.7% in [9] and 68.3% in experiment [10].
For `CCCCCCCCn1ccc2cc(NC(=O)Cn3cc(CN4CCCCC4)nn3)ccc21`, the growth was 75% in [1]; 79.4% in experiment [2]; 17.6% in [3]; 58.6% in experiment [4]; -50.6% (active) in experiment [5]; 38.1% in [6]. Besides, the growth in experiment [7] is 10.3%; in experiment [8] it was 25.2%; in experiment [9] it was -68.5% (active); in experiment [10] it was -80% (active).
As for `Cc1cc(Cl)ccc1NC(=O)c1cc2ccccc2cc1O`, the growth in [1] was 7.5% (active); in experiment [2], 33.5%; in experiment [3], -1.74% (active); in [4] it was 33.9%; in experiment [5] it was 2.76% (active); in experiment [6], -12.1% (active). Moreover, the growth is -8.43% (active) in experiment [7], 20.8% in experiment [8], 28.4% in experiment [9] and 99.8% in experiment [10].
On to `O=C1c2c(c3c4ccc(Br)cc4oc3c3[nH]c4ccccc4c23)C(=O)N1O`, for which the growth was 22.7% in experiment [1]; 61.7% in experiment [2]; 59.7% in experiment [3]; 29.3% in [4]; 10.7% in experiment [5]; -2.77% (active) in experiment [6]. Further, the growth in experiment [7] is 6.86% (active); in experiment [8], 64.3%; in experiment [9] it was 84.8%; in [10] it was 42.7%.
As to `NC(=O)CCC(C(=O)O)N1C(=O)c2ccc(O)cc2C1=O` (stereo not given), the growth in experiment [1] is 118%; in experiment [2] it was 107%; in experiment [3], 112%; in [4], 113%; in experiment [5] it was 109%; in experiment [6], 93.2%. For the same compound, the growth in [7] is 102%; in experiment [8] it was 122%; in experiment [9], 111%; in [10] it was 119%.
For `Cc1c(-c2nc3ccc(F)cc3c(=O)[nH]2)c2ccccc2n1C`, the growth is 50.5% in experiment [1]; 61.1% in experiment [2]; 78.5% in experiment [3]; 38.4% in experiment [4]; 16.2% in experiment [5]; 60.5% in experiment [6]. Besides, the growth in experiment [7] is 42%; in [8] it was 46.4%; in experiment [9], 37.9%; in experiment [10], 30.9%.
With `CCN(CC)CCCN1C(=O)c2c(c(C)c3c(oc4cc(O)ccc43)c2C)C1=O`, the growth in [1] is 104%; in experiment [2], 35.4%; in experiment [3], 92.5%; in [4] it was 94.5%; in experiment [5], -24.6% (active); in experiment [6] it was 93.7%. For the same compound, the growth in experiment [7] is 82.6%; in [8] it was -74% (active); in experiment [9] it was -80.6% (active); in experiment [10], 57.4%.
In the case of `CCN(CC)C(=S)SC(SC(=S)N(CC)CC)C(=O)c1nnn(-c2ccc([N+](=O)[O-])cc2)c1C`, the growth was 98.4% in experiment [1]; 104% in experiment [2]; 98.5% in [3]; 97.3% in [4]; 73.9% in experiment [5]; 89.5% in experiment [6]. For the same compound, the growth in experiment [7] was 79.5%; in experiment [8], 95.9%; in experiment [9] it was 94.2%; in [10] it was 95.2%.
On to `CC(C)N1CN2C(=S)NC3C2N(C1)C(=S)N3C` (stereo not given), for which the growth in experiment [1] is 102%; in experiment [2], 100%; in experiment [3], 104%; in experiment [4] it was 103%; in [5], 105%; in [6], 101%. The growth in [7] was 90.2%; in experiment [8], 90.8%; in experiment [9], 99.3%; in [10], 120%.
In the case of `Nc1ncnc2c1N=C(c1ccc3c(c1)OCO3)CC(c1cccc(Nc3ccnc4cc(Cl)ccc34)c1)N2` (stereo not given), the growth in experiment [1] is 49.8%; in experiment [2], 69.8%; in experiment [3], 76.2%; in experiment [4], 64%; in experiment [5], 59.8%; in experiment [6] it was 26.6%. Moreover, the growth in experiment [7] is 58%; in [8], 67.2%; in experiment [9] it was 55.1%; in [10] it was 82.7%.
In the case of `Cn1cc(-c2nonc2-c2c[nH]c3ccc(Br)cc23)c2cc(Br)ccc21`, the growth is 39.9% in experiment [1]; 44.8% in experiment [2]; 32.1% in experiment [3]; 29.1% in [4]; 13.3% in [5]; 55.6% in [6]. Besides, the growth in experiment [7] was 24.3%; in experiment [8], 30.8%; in experiment [9], 34.3%; in [10] it was 49.1%.
As for `Cc1ccc(-c2csc(NC(=O)CN3CCN(c4cc5c(cc4F)c(=O)c(C(=O)O)cn5C4CC4)CC3)n2)cc1`, the growth in experiment [1] was 4.26% (active); in experiment [2] it was 28.6%; in experiment [3], 12.4%; in experiment [4], 11.2%; in experiment [5], 14.4%; in experiment [6] it was -16.4% (active). The growth in experiment [7] was -11.7% (active); in experiment [8] it was 3.47% (active); in experiment [9] it was 22.6%; in experiment [10], -17.6% (active).
In the case of `O=C1Nc2ccccc2/C1=C\c1nc(-c2ccccc2F)n2ccccc12`, the growth in experiment [1] was 33.2%; in experiment [2], -1.5% (active); in [3] it was 26%; in experiment [4], -1.47% (active); in experiment [5] it was -20.4% (active); in experiment [6] it was 40.4%. In addition, the growth in experiment [7] is -23% (active); in [8], 26.5%; in [9], -34.5% (active); in [10], 72.8%.
Turning to `CN1C(=O)/C(=C/c2ccc(C(=O)Nc3ncc(Cc4ccc(Cl)cc4)s3)cc2)SC1=S`, the growth in [1] was 65.7%; in experiment [2] it was 71.5%; in [3], 56%; in experiment [4], 49.7%; in [5], 21.1%; in [6], 51.6%. Besides, the growth is 36.4% in [7], 48.5% in [8], 47.5% in experiment [9] and 80.3% in experiment [10].
As to `O=C1/C(=C\c2cn(-c3ccccc3)nc2-c2ccc(-c3cccs3)cc2)CCc2ccccc21`, the growth in experiment [1] is 71.4%; in [2], 74.4%; in experiment [3], 98.5%; in experiment [4], 75.5%; in experiment [5] it was 47.1%; in experiment [6] it was 78.7%. Moreover, the growth in [7] is 24.7%; in [8], 60.4%; in experiment [9], 73.2%; in [10] it was 74.6%.
In the case of `O=C(O)CNC1=C(Cl)C(=O)c2ccccc2C1=O`, the growth in [1] was 88%; in [2] it was 109%; in [3] it was 103%; in [4], 95.4%; in experiment [5], 102%; in experiment [6], 74.1%. Further, the growth is 78.8% in [7], 96.6% in [8], 101% in experiment [9] and 113% in [10].
Consider `O=C(/C=C/c1ccc(Cl)cc1)c1cccc(Nc2nc(Nc3ccccc3)nc(Nc3ccccc3)n2)c1`, for which the growth in [1] is 85.8%; in experiment [2] it was 96.9%; in experiment [3] it was 94.6%; in [4] it was 85.2%; in [5], 103%; in [6] it was 24.1%. The growth is 89.3% in experiment [7], 81.8% in experiment [8], 86.4% in experiment [9] and 93.1% in experiment [10].
As to `COc1cc(-c2csc(NC(=O)c3cc(-n4cnc(C)c4)cc(C(F)(F)F)c3)n2)cc(OC)c1OC`, the growth was 61.2% in experiment [1]; 58% in experiment [2]; 67% in experiment [3]; 72.4% in [4]; 33.8% in [5]; 6.13% (active) in experiment [6]. In addition, the growth in experiment [7] was 38.5%; in [8] it was 60.2%; in experiment [9], 60.2%; in experiment [10], 84.9%.
